Results published in the supplement of paper PMC9262897, “Low-cost anti-mycobacterial drug discovery using engineered E. coli” (Nature Communications, 2022).
Where a name gives a salt, the structure may show the parent alone. ± gives the standard deviation of the averaged measurements.

test system: E. coli TESEC Alr+ wild-type control; assay: growth (OD600 after 10 h); higher = more growth (less inhibition); conditions: compound 0.1 mM; raw OD600 reference: median of DMSO wells 0.241, cell-free background 0.041
Description: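 TESEC Mtb Alr E. coli, or the Alr+ wild-type control, in 384-well plates with Prestwick library compounds at 0.1 mM and 1% DMSO, across arabinose induction levels of 1E3 to 1E7 nM. Growth is read as OD600 after 10 h at 37 °C in triplicate biological replicates.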

Compound | growth
CSc1ccc2c(c1)C(N1CCN(C)CC1)Cc1ccccc1S2 (centres undefined) [Methiothepin maleate] | 0.0405 ± 0.00044
N[C@@H]1CONC1=O [D-cycloserine] | 0.246 ± 0.0051
Clc1ccc(COC(Cn2ccnc2)c2ccc(Cl)cc2Cl)c(Cl)c1 (centres undefined) [Miconazole] | 0.0977 ± 0.098
CC(C)OC(=O)CCC/C=C\C[C@@H]1[C@@H](CC[C@@H](O)CCc2ccccc2)[C@H](O)C[C@@H]1O [Latanoprost] | 0.0604 ± 0.0021
CC(NCCc1ccc(O)cc1)C(O)c1ccc(O)cc1 (centres undefined) [Ritodrine hydrochloride] | 0.234 ± 0.0026

test system: E. coli TESEC Mtb Asd; assay: as above; conditions: arabinose induction (level): High; compound 0.1 mM; raw OD600 reference: median of DMSO wells 0.331, cell-free background 0.041
Description: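 TESEC E. coli strains in which the native enzyme is deleted and replaced by arabinose-inducible Mtb Asd, DapB, CysH or TrpD, each grown in its selective medium. Strains were screened against the Prestwick library at 0.1 mM and 1% DMSO in 384-well format at low and high arabinose induction. Growth is read as OD600 after 10 h in triplicate.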

Compound | growth
CN(C)CCc1c[nH]c2ccc(Cn3cncn3)cc12 [Rizatriptan benzoate] | 0.337 ± 0.057
COc1ccc(CCN(C)CCCC(C#N)(c2ccc(OC)c(OC)c2)C(C)C)cc1OC (centres undefined) [Verapamil hydrochloride] | 0.243 ± 0.048
CC1=C(/C=C/C(C)=C/C=C/C(C)=C\C(=O)O)C(C)(C)CCC1 [Isotretinoin] | 0.328 ± 0.098
CCCOc1cc(N)ccc1C(=O)OCCN(CC)CC [Propoxycaine hydrochloride] | 0.36 ± 0.085
CO/N=C(\C(=O)N[C@@H]1C(=O)N2C(C(=O)O)=C(COC(C)=O)CS[C@H]12)c1csc(N)n1 [Cefotaxime sodium salt] | 0.0625 ± 0.0074
Clc1ccc(Cn2c(CN3CCCC3)nc3ccccc32)cc1 [Clemizole hydrochloride] | 0.174 ± 0.038
COc1ccccc1N1CCN(CCCCNC(=O)c2ccc3ccccc3c2)CC1 | 0.156 ± 0.0093
CC[C@H](c1ccc(O)cc1)[C@@H](CC)c1ccc(O)cc1 [Hexestrol] | 0.0495 ± 0.0033
Cc1cc(N)c2ccccc2[n+]1CCCCCCCCCC[n+]1c(C)cc(N)c2ccccc21 [Dequalinium dichloride] | 0.0691 ± 0.0051
Clc1ccc(Nc2nnc(Cc3ccncc3)c3ccccc23)cc1 [Vatalanib] | 0.112 ± 0.017
NNc1nncc2ccccc12 [Hydralazine hydrochloride] | 0.206 ± 0.017
NC(Cc1cc(I)c(Oc2cc(I)c(O)c(I)c2)c(I)c1)C(=O)O (centres undefined) [Thyroxine (L)] | 0.354 ± 0.0042
Cc1onc(-c2c(F)cccc2Cl)c1C(=O)N[C@@H]1C(=O)N2[C@@H]1SC(C)(C)[C@@H]2C(=O)O [Flucloxacillin sodium] | 0.265 ± 0.056
C[C@H](N[C@@H](CCc1ccccc1)C(=O)O)C(=O)N1CCC[C@H]1C(=O)O [Enalaprilat dihydrate] | 0.259 ± 0.063
COCCOC(=O)C1=C(C)NC(C)=C(C(=O)OC/C=C/c2ccccc2)C1c1cccc([N+](=O)[O-])c1 (centres undefined) [Cilnidipine] | 0.187 ± 0.016
CCCNCC(O)COc1ccccc1C(=O)CCc1ccccc1 (centres undefined) [Propafenone hydrochloride] | 0.144 ± 0.007
Cn1nnc2c(C(N)=O)ncn2c1=O [Temozolomide] | 0.225 ± 0.0049
CCc1nn(CCCN2CCN(c3cccc(Cl)c3)CC2)c(=O)n1CCOc1ccccc1 [Nefazodone HCl] | 0.0498 ± 0.0029
CC(=O)OCC(=O)[C@@]12OC3(CCCC3)O[C@@H]1C[C@H]1[C@@H]3CCC4=CC(=O)C=C[C@]4(C)[C@@]3(F)[C@@H](O)C[C@@]12C [Amcinonide] | 0.451 ± 0.11
COc1ccccc1O [Guaiacol] | 0.212 ± 0.031

Compound | growth
C(=C\c1ccccc1)/CN1CCN(C(c2ccccc2)c2ccccc2)CC1 [Cinnarizine] | 0.277 ± 0.079
CCN(CC)C(C)CN1c2ccccc2Sc2ccccc21 (centres undefined) [Ethopropazine hydrochloride] | 0.156 ± 0.031
CC(CCc1ccccc1)NCC(O)c1ccc(O)c(C(N)=O)c1 (centres undefined) [Labetalol hydrochloride] | 0.26 ± 0.015
CN(Cc1cnc2nc(N)nc(N)c2n1)c1ccc(C(=O)N[C@@H](CCC(=O)O)C(=O)O)cc1 [Methotrexate] | 0.24 ± 0.055
NS(=O)(=O)c1cc2c(cc1Cl)NC(CC1CCCC1)NS2(=O)=O (centres undefined) [Cyclopenthiazide] | 0.377 ± 0.063
CC1(C)NC(=O)N(c2ccc([N+](=O)[O-])c(C(F)(F)F)c2)C1=O [Nilutamide] | 0.281 ± 0.1
CC(=O)O[C@H]1C[C@@H]2CC[C@@H]3[C@H](CC[C@@]4(C)[C@H]3C[C@H]([N+]3(C)CCCCC3)[C@@H]4OC(C)=O)[C@@]2(C)C[C@@H]1N1CCCCC1 [Vecuronium bromide] | 0.136 ± 0.0039
Clc1ccc(C(Cn2ccnc2)OCc2csc3c(Cl)cccc23)c(Cl)c1 (centres undefined) [Sertaconazole nitrate] | 0.0594 ± 0.0039
Cn1c(=O)c2c(ncn2C)n(C)c1=O [Caffeine] | 0.304 ± 0.065
C[N+]1(C)CCC(OC(=O)C(O)(c2ccccc2)C2CCCC2)C1 (centres undefined) [Glycopyrrolate] | 0.337 ± 0.055
Clc1cccc(Cl)c1NC1=NCCN1 [Clonidine hydrochloride] | 0.377 ± 0.03
Cc1cc(O)c(C(=O)N[C@@H](C(=O)N[C@@H]2C(=O)N3C(C(=O)O)=C(CSc4nnnn4C)CS[C@H]23)c2ccc(O)cc2)cn1 [Cefpiramide] | 0.356 ± 0.063
C#C[C@]1(O)CC[C@H]2[C@@H]3CCC4=C(CCC(=O)C4)[C@H]3CC[C@@]21C [Norethynodrel] | 0.128 ± 0.016
Nc1ccc(O)c(C(=O)O)c1 [Mesalamine] | 0.339 ± 0.052
CSc1ccc2c(c1)C(N1CCN(C)CC1)Cc1ccccc1S2 (centres undefined) [Methiothepin maleate] | 0.0562 ± 0.0036
N[C@@H]1CONC1=O [D-cycloserine] | 0.252 ± 0.066
Clc1ccc(COC(Cn2ccnc2)c2ccc(Cl)cc2Cl)c(Cl)c1 (centres undefined) [Miconazole] | 0.0471 ± 0.00055
CC(C)OC(=O)CCC/C=C\C[C@@H]1[C@@H](CC[C@@H](O)CCc2ccccc2)[C@H](O)C[C@@H]1O [Latanoprost] | 0.0525 ± 0.0016
CC(NCCc1ccc(O)cc1)C(O)c1ccc(O)cc1 (centres undefined) [Ritodrine hydrochloride] | 0.251 ± 0.027
